Data on 40 compounds can be found in the supplement of paper PMC10981050.

Structures can show the parent of a compound that is named as a salt.

One test relates to MARIMO. The test can be described thus: cell viability relative to vehicle control; higher = less cytotoxic. Conditions: 10 µM; SRSF2 genotype: SRSF2 wt/wt. In a few lines: (§1)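 Four leukaemia lines, as CRISPR-edited mutant clones and isogenic wild-type clones, were tested against Selleck bioactive, kinase and epigenetic probe libraries after removal of identity-inconsistent compounds. Cells were exposed to a single 10 µM dose for 48 h, and CellTiter-Glo luminescence was then read. Viability was calculated relative to the on-plate vehicle control.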
The cell viability is a read-out of living cells in per cent, often relative to untreated cells. For the compound `CC(CCc1ccccc1)NCC(=O)c1ccc(O)c(C(N)=O)c1` (stereo not drawn) [Labetalone hydrochloride], the cell viability was 102%.

With `COc1cc(C(=O)N(CCCc2ccccc2)Cc2ccc(CC(=O)O)cc2)cc(OC)c1C`, the cell viability stood at 109%.

For the compound `O=C1N=C(O)NC1(c1ccccc1)c1ccccc1` [Phenytoin sodium (Dilantin)], the cell viability worked out at 103%.

`Cn1c(Nc2ccc(C(F)(F)F)cc2)nc2cc(Oc3ccnc(-c4ncc(C(F)(F)F)[nH]4)c3)ccc21`: the cell viability amounted to 58.6%.

For the compound `CCc1cncnc1N1CCN(Cc2nc3ccc(C(F)(F)F)cc3[nH]2)CC1`, the cell viability turned out to be 47.9%.

Turning to `N#Cc1cc(-c2n[nH]c(-c3ccncc3)n2)ccn1` [Topiroxostat], the cell viability stood at 111%.

With `O=C1c2c(O)cc(O)cc2OC(c2ccc(O)c(O)c2)C1O` (stereo not drawn) [Taxifolin (Dihydroquercetin)], the cell viability is 96.5%.

Consider `CC1(C)CCCC2(C)C1CCC1(C)OCCC12` (single isomer, unassigned; (-)) [(-)-Ambroxide], for which the cell viability was found to be 101%.

For the compound `CCOc1nc2cccc(C(=O)OC(C)OC(=O)OC3CCCCC3)c2n1Cc1ccc(-c2ccccc2-c2nn[nH]n2)cc1` (stereo not drawn) [Candesartan cilexetil (Atacand)], the cell viability worked out at 106%.

For `COc1cc2c(=O)c3c(O)c([C@@H]4O[C@H](CO[C@@H]5OC[C@](O)(CO)[C@H]5O)[C@@H](O)[C@H](O)[C@H]4O)c(O)cc3oc2cc1O` [Polygalaxanthone III], the cell viability was found to be 98.8%.

For the compound `O=[N+]([O-])c1ccc2c(c1)S(=O)(=O)C=C2` [Stattic], the cell viability was determined as 0.16%.

With `CC(C)OC(=O)OCOP(=O)(CO[C@H](C)Cn1cnc2c(N)ncnc21)OCOC(=O)OC(C)C` [Tenofovir Disoproxil Fumarate], the cell viability came to 79.2%.

`CC(=O)OC(C)(C)CCC(=O)[C@](C)(O)[C@H]1[C@H](O)C[C@@]2(C)[C@@H]3CC=C4[C@@H](C[C@H](O)[C@@H](O)C4(C)C)[C@]3(C)C(=O)C[C@]12C` [Curcurbitacin IIA]: the cell viability turned out to be 87.6%.

Consider `CC(C)NC[C@@H](C(=O)N1CCN(c2ncnc3c2[C@H](C)C[C@H]3O)CC1)c1ccc(Cl)cc1` [Ipatasertib (GDC-0068)], for which the cell viability was found to be 80%.

Consider `O=C1C(=Cc2cccnc2)C(=O)c2ccccc21`, for which the cell viability came to 102%.

Regarding `N[C@@H](CSC(c1ccccc1)(c1ccccc1)c1ccccc1)C(=O)O`, the cell viability was found to be 4.29%.

With `CC(C)=CC[C@@H](O)C1=CC(=O)c2c(O)ccc(O)c2C1=O` [Shikonin], the cell viability is 0.35%.

For `C[C@H]1CN(C[C@H](Cc2ccccc2)C(=O)NCC(=O)O)CC[C@@]1(C)c1cccc(O)c1` [Alvimopan dihydrate], the cell viability is 112%.

With `CC(=O)O[C@H]1CC(=O)OC(C)(C)[C@@H]2CC(=O)[C@]3(C)[C@H](CC[C@@]4(C)[C@@H](c5ccoc5)OC(=O)[C@H]5O[C@]543)[C@@]12C` [Nomilin], the cell viability turned out to be 105%.

Consider `CC(C)(C)c1nc(-c2ccc(NC(=O)Nc3cccc(C(F)(F)F)c3)c3ccccc23)c2c(N)nccn12` [kira6], for which the cell viability was determined as 28.4%.

Consider `COc1ccc2[nH]c([S+]([O-])Cc3ncc(C)c(OC)c3C)nc2c1` (stereo not drawn) [Omeprazole (Prilosec)], for which the cell viability was found to be 98.5%.

On to `COc1ccc2cc([C@H](C)C(=O)O)ccc2c1` [Naproxen Sodium], for which the cell viability turned out to be 97.2%.

As to `C#C[C@]1(O)CC[C@H]2[C@@H]3CCC4=CCCC[C@@H]4[C@H]3C(=C)C[C@@]21CC` [Desogestrel], the cell viability came to 81.7%.

Regarding `COc1ccc2c(c1)c(C1=C(c3c[nH]c4ccccc34)C(=O)NC1=O)cn2CCCN(C)C`, the cell viability is 85.8%.

With `C[C@@H]1CC[C@]2(C(=O)O[C@@H]3O[C@H](CO)[C@@H](O)[C@H](O)[C@H]3O)CC[C@]3(C)C(=CC[C@@H]4[C@@]5(C)CC[C@H](O)[C@@](C)(CO)[C@@H]5CC[C@]43C)[C@@H]2[C@]1(C)O` [Pedunculoside], the cell viability stood at 97.5%.

Consider `CCc1cc(Nc2nccc(-c3c(-c4ccc(OC)c(C(=O)Nc5c(F)cccc5F)c4)nc4ccccn34)n2)c(OC)cc1N1CCC(N2CCN(S(C)(=O)=O)CC2)CC1`, for which the cell viability is 108%.

A further test has as its system MOLM14. The test is described as above. The note with it: 10 µM; SRSF2 genotype: SRSF2 P95H/wt. In a few lines: as §1
Consider `NS(=O)(=O)c1cc2c(cc1Cl)N=CNS2(=O)=O` [Chlorothiazide], for which the cell viability is 102%.

On to `CC(C)CCCC(C)C1CCC2C3CCC4CC(O)CCC4(C)C3CCC12C` (stereo not drawn) [Dihydrocholesterol], for which the cell viability is 90.2%.

For `CC(C)c1c(C(=O)Nc2ccccc2)c(-c2ccccc2)c(-c2ccc(F)cc2)n1CC[C@@H](O)C[C@@H](O)CC(=O)O` [Atorvastatin calcium (Lipitor)], the cell viability was determined as 67.7%.

For the compound `O=C1CCC(N2C(=O)c3ccccc3C2=O)C(=O)N1` (stereo not drawn) [Thalidomide], the cell viability worked out at 87.5%.

Regarding `COc1ccc(C2=N[C@@H](c3ccc(Cl)cc3)[C@@H](c3ccc(Cl)cc3)N2C(=O)N2CCNC(=O)C2)c(OC(C)C)c1` [Nutlin-3], the cell viability came to 0.14%.

`CC1(C)C(O[C@@H]2OC[C@@H](O)[C@H](O)[C@H]2O)CC[C@]23CC24CC[C@]2(C)[C@@H]([C@@]5(C)CC[C@@H](C(C)(C)O)O5)[C@H](O)C[C@@]2(C)C4C[C@@H](O[C@@H]2O[C@H](CO)[C@@H](O)[C@H](O)[C@H]2O)C13` (stereo partly drawn) [Astragaloside IV]: the cell viability was found to be 108%.

Take `COC(=O)N[C@H](C(=O)N[C@@H](Cc1ccccc1)[C@@H](O)CN(Cc1ccc(-c2ccccn2)cc1)NC(=O)[C@@H](NC(=O)OC)C(C)(C)C)C(C)(C)C` [Atazanavir sulfate]: the cell viability turned out to be 103%.

On to `CCCCCCCC/C=C\CCCCCCCC(=O)OCC` [Ethyl Oleate], for which the cell viability amounted to 92.3%.

For the compound `O=CC[C@@H](O)[C@H](O)[C@H](O)CO` [2-Deoxy-D-glucose], the cell viability was 102%.

As to `C[S+](CC[C@H](N)C(=O)[O-])C[C@H]1O[C@@H](n2cnc3c(N)ncnc32)[C@H](O)[C@@H]1O` (stereo partly drawn) [Ademetionine], the cell viability was found to be 109%.

`O=C1c2ccccc2C(=O)C1c1ccccc1` [Phenindione (Rectadione)]: the cell viability turned out to be 107%.

In the case of `CNCC[C@@H](Oc1ccccc1C)c1ccccc1` [Atomoxetine HCl], the cell viability is 101%.

For `CCNC(=O)[C@@H]1CCCN1C(=O)[C@H](CCCN=C(N)N)NC(=O)[C@H](CC(C)C)NC(=O)[C@@H](CC(C)C)NC(=O)[C@H](Cc1ccc(O)cc1)NC(=O)[C@H](CO)NC(=O)[C@H](Cc1c[nH]c2ccccc12)NC(=O)[C@H](Cc1cnc[nH]1)NC(=O)[C@@H]1CCC(=O)N1` [S3718 Leuprolide Acetate.cdx], the cell viability is 103%.

Turning to `Cc1onc(-c2c(F)cccc2Cl)c1C(=O)N[C@@H]1C(=O)N2[C@@H]1SC(C)(C)[C@@H]2C(=O)O` [Flucloxacillin sodium], the cell viability amounted to 95.6%.

For the compound `CC(CCc1ccccc1)NCC(=O)c1ccc(O)c(C(N)=O)c1` (stereo not drawn) [Labetalone hydrochloride], the cell viability came out at 108%.

Take `COc1cc(C(=O)N(CCCc2ccccc2)Cc2ccc(CC(=O)O)cc2)cc(OC)c1C`: the cell viability is 101%.

Turning to `O=C1N=C(O)NC1(c1ccccc1)c1ccccc1` [Phenytoin sodium (Dilantin)], the cell viability worked out at 97.7%.

For `Cn1c(Nc2ccc(C(F)(F)F)cc2)nc2cc(Oc3ccnc(-c4ncc(C(F)(F)F)[nH]4)c3)ccc21`, the cell viability was found to be 64.2%.

Consider `CCc1cncnc1N1CCN(Cc2nc3ccc(C(F)(F)F)cc3[nH]2)CC1`, for which the cell viability amounted to 57.4%.

On to `N#Cc1cc(-c2n[nH]c(-c3ccncc3)n2)ccn1` [Topiroxostat], for which the cell viability is 104%.

Regarding `O=C1c2c(O)cc(O)cc2OC(c2ccc(O)c(O)c2)C1O` (stereo not drawn) [Taxifolin (Dihydroquercetin)], the cell viability stood at 100%.

For the compound `CC1(C)CCCC2(C)C1CCC1(C)OCCC12` (single isomer, unassigned; (-)) [(-)-Ambroxide], the cell viability came out at 95.9%.

Turning to `CCOc1nc2cccc(C(=O)OC(C)OC(=O)OC3CCCCC3)c2n1Cc1ccc(-c2ccccc2-c2nn[nH]n2)cc1` (stereo not drawn) [Candesartan cilexetil (Atacand)], the cell viability is 62.2%.

As for `COc1cc2c(=O)c3c(O)c([C@@H]4O[C@H](CO[C@@H]5OC[C@](O)(CO)[C@H]5O)[C@@H](O)[C@H](O)[C@H]4O)c(O)cc3oc2cc1O` [Polygalaxanthone III], the cell viability worked out at 101%.

In the case of `O=[N+]([O-])c1ccc2c(c1)S(=O)(=O)C=C2` [Stattic], the cell viability was determined as 0.12%.

With `CC(C)OC(=O)OCOP(=O)(CO[C@H](C)Cn1cnc2c(N)ncnc21)OCOC(=O)OC(C)C` [Tenofovir Disoproxil Fumarate], the cell viability amounted to 34.7%.

Regarding `CC(=O)OC(C)(C)CCC(=O)[C@](C)(O)[C@H]1[C@H](O)C[C@@]2(C)[C@@H]3CC=C4[C@@H](C[C@H](O)[C@@H](O)C4(C)C)[C@]3(C)C(=O)C[C@]12C` [Curcurbitacin IIA], the cell viability was 34.7%.

With `CC(C)NC[C@@H](C(=O)N1CCN(c2ncnc3c2[C@H](C)C[C@H]3O)CC1)c1ccc(Cl)cc1` [Ipatasertib (GDC-0068)], the cell viability was determined as 51.1%.

Take `O=C1C(=Cc2cccnc2)C(=O)c2ccccc21`: the cell viability was found to be 89%.

In the case of `N[C@@H](CSC(c1ccccc1)(c1ccccc1)c1ccccc1)C(=O)O`, the cell viability was found to be 8.53%.

On to `CC(C)=CC[C@@H](O)C1=CC(=O)c2c(O)ccc(O)c2C1=O` [Shikonin], for which the cell viability was 0.44%.

`C[C@H]1CN(C[C@H](Cc2ccccc2)C(=O)NCC(=O)O)CC[C@@]1(C)c1cccc(O)c1` [Alvimopan dihydrate]: the cell viability is 102%.

For `CC(=O)O[C@H]1CC(=O)OC(C)(C)[C@@H]2CC(=O)[C@]3(C)[C@H](CC[C@@]4(C)[C@@H](c5ccoc5)OC(=O)[C@H]5O[C@]543)[C@@]12C` [Nomilin], the cell viability was found to be 99.2%.

For the compound `CC(C)(C)c1nc(-c2ccc(NC(=O)Nc3cccc(C(F)(F)F)c3)c3ccccc23)c2c(N)nccn12` [kira6], the cell viability came out at 1.58%.

For the compound `COc1ccc2[nH]c([S+]([O-])Cc3ncc(C)c(OC)c3C)nc2c1` (stereo not drawn) [Omeprazole (Prilosec)], the cell viability turned out to be 94.9%.

Consider `COc1ccc2cc([C@H](C)C(=O)O)ccc2c1` [Naproxen Sodium], for which the cell viability worked out at 98.6%.

Turning to `C#C[C@]1(O)CC[C@H]2[C@@H]3CCC4=CCCC[C@@H]4[C@H]3C(=C)C[C@@]21CC` [Desogestrel], the cell viability stood at 71.4%.
